Assay results taken from PubChem BioAssay (NCATS).
Results filed as inconclusive are left out. Active and inactive are the calls of the source. The call rests on the fitted dose curve; in most records, active means well fitted curve in the direction sought with a large enough effect; inconclusive means small, poorly fitted or top-dose-only effect, or another doubt; inactive means no such curve, though single readings can be large; an effect the other way counts as inactive or inconclusive.

Columns and labels:
[1] = target: Protein phosphatase 1D (Homo sapiens) (UniProt O15297); assay: RapidFire Mass Spectrometry qHTS Assay for Modulators of WT P53-Induced Phosphatase 1 (WIP1) (AID 1347424); conditions: WIP1 dephosphorylation of phosphopeptide, RapidFire MS; series mostly up to 63 µM;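 further: amount of dephosphorylated VEPPL-S-QETFS peptide product formed by WIP1; plate controls were DMSO wells for no effect and GSK830371 inhibitor control at 10 µM for full effect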
Chain of Protein phosphatase 1D (Homo sapiens) (O15297 whole entry, looked up): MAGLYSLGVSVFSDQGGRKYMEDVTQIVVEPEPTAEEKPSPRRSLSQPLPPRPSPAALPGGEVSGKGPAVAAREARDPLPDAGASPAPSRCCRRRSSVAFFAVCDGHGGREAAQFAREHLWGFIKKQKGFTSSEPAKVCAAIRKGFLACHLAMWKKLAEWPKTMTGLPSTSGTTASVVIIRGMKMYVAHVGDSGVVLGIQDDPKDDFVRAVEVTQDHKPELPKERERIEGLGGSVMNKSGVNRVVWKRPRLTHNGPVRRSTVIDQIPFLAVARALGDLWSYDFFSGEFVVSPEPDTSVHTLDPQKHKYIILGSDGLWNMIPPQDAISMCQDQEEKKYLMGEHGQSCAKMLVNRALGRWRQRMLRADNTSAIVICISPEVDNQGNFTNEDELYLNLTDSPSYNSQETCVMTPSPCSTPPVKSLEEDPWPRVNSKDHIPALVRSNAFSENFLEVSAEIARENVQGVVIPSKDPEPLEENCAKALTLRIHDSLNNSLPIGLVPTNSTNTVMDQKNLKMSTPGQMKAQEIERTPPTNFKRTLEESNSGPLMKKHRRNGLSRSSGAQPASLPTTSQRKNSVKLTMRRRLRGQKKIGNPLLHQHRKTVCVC
Summary of the method: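 10 nM WIP1 preincubated with compounds 1 hr at room temperature in pH 7.5 Tris buffer with 30 mM MgCl2, 1 mM TCEP; 2 uM VEPPL-pS-QETFS phosphopeptide for 5 min, formic acid quench; dephosphorylated product quantified by RapidFire MS against labelled standard.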

[2] = target: Protein phosphatase 1D (Homo sapiens) (UniProt O15297); assay: Rhodamine-PBP qHTS Assay for Modulators of WT P53-Induced Phosphatase 1 (WIP1) (AID 1347425); conditions: recombinant WIP1, Rhodamine-PBP phosphate fluorescence, real-time; series mostly up to 57.5 µM; further: % of control where 0% means no effect
Summary of the method: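 The read-out is the change in Rhodamine-PBP fluorescence (f1 - f0, ex 525/em 598 nm) as Pi is released, read each minute for 11 min. Final reaction: 5 nM WIP1, 10 uM phosphopeptide VEPPL-pS-QETFS, 10 uM Rh-PBP, 50 mM Tris-HCl pH 7.5, 30 mM MgCl2. Compound was preincubated with enzyme for 1 hour at room temperature.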

[3] = Primary qHTS for inhibitors of La Crosse Virus (LACV) - induced cell death in SH-SY5Y cells (AID 1508616); conditions: SH-SY5Y LACV cytopathicity rescue, ATP luminescence, 6 d; series mostly up to 4.29 µM;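 further: top concentration of the series differs between compounds; 0% = infected DMSO wells and 100% = uninfected DMSO wells; higher means more rescue of cells from virus-induced death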
Summary of the method: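 SH-SY5Y cells (6000/well) plated 24 h, then given compounds by pin transfer and LACV at 0.01 MOI for 6 days at 37C. Viability measured by ATPLite luminescence, normalized to infected DMSO and uninfected DMSO.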

[4] = target: Calcium and integrin-binding protein 1 (Homo sapiens) (UniProt Q99828); assay: Primary qHTS for Identification of Calcium Integrin Binding Protein 1 (CIB1) Competitor (AID 1508620); conditions: CIB1-GST / FITC-alphaIIb peptide fluorescence polarization; series mostly up to 114 µM;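 further: GST tagged CIB1 binding a fluorescein labelled alphaIIb integrin peptide tracer; top concentration of the series differs between compounds; on the % scale 0 is the no-effect control and ±100 the full control effect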
Chain of Calcium and integrin-binding protein 1 (Homo sapiens) (Q99828 whole entry, looked up): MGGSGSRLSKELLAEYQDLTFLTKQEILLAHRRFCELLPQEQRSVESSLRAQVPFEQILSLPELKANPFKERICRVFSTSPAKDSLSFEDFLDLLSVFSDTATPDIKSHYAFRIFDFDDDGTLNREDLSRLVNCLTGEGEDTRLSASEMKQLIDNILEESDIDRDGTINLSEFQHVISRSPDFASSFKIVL
Summary of the method: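 Fluorescence polarization competition: GST-tagged CIB1 (1 uM final) preincubated with compound 15 min at room temperature, then FITC-labelled alphaIIb peptide (100 nM final) added. After 15 min at room temperature, polarization read at Ex 480/Em 540.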

[5] = Counterscreen qHTS for small molecule stabilizers of the endoplasmic reticulum resident proteome: GLuc-NoTag assay (AID 1508627); conditions: Gaussia luciferase NoTag secretion counterscreen, luminescence, thapsigargin 100 nM for final 4 h; series mostly up to 76.4 µM; further: potency means the concentration at half of the fitted maximal effect;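 on activity change, negative = inhibition: SH-SY5Y cells given compound then 100 nM thapsigargin to empty ER calcium; 0% = thapsigargin alone and -100% = DMSO vehicle control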
Summary of the method: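 SH-SY5Y cells stably expressing constitutively secreted GLuc without SERCaMP tag, exposed to compound for 19 hr, then to 100 nM thapsigargin for 4 hr at 37C. Medium luciferase was read by coelenterazine luminescence without lysis.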

[6] = Confirmatory qHTS for small molecule stabilizers of the endoplasmic reticulum resident proteome: Secreted ER Calcium Modulated Protein (SERCaMP) assay (AID 1508628); conditions: SERCaMP secreted luciferase ER calcium/proteostasis reporter; series mostly up to 76.3 µM; further: nearly all actives have a fitted effect of over 40% in size; further: potency means the concentration at half of the fitted maximal effect
Summary of the method: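 SH-SY5Y cells stably expressing GLuc-SERCaMP, treated 16 h with compound (primary 1.53, 7.67, 38.3 uM; confirmation 11 concentrations, up to 76.6 uM), then 100 nM thapsigargin for 4 h. Secreted Gaussia luciferase in medium read by coelenterazine luminescence.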

[7] = target: Calcium and integrin-binding protein 1 (Homo sapiens) (UniProt Q99828); assay: Confirmatory qHTS for Identification of Calcium Integrin Binding Protein 1 (CIB1) Competitor (AID 1508617); conditions: CIB1 binding competition assay, biochemical qHTS; series mostly up to 114 µM; further: potency means the concentration at half of the fitted maximal effect; nearly all actives have a fitted effect of over 65% in size
Summary of the method: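 Compounds at up to 114 uM final met 1 uM GST-tagged CIB1 for 15 min at room temperature (HEPES pH 7.4, 5 mM CaCl2). FITC-labelled alphaIIb peptide, 100 nM, added; polarization read after 15 min more.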

Cc1cccc(C)c1NC(=O)c1ccccc1C(=O)O
inactive: Potency [1] | outcome [2] | outcome [3] | Potency [4]

CCO[C@@H]1O[C@H](C(COCc2ccccc2)OCc2ccccc2)[C@H](OCc2ccccc2)[C@H]1O (some centres undefined)
inactive: Potency [1] | outcome [2] | outcome [3] | Potency [4]

CCN1CCCC(OC(=O)C(c2ccccc2)c2ccccc2)C1 (centres undefined)
inactive: Potency [1] | outcome [2] | outcome [3] | Potency [4]

CCCCCCCCNC(C)C(O)c1ccc(SC(C)C)cc1 (centres undefined)
inactive: Potency [1] | outcome [2] | outcome [3] | Potency [4]

N/C(=N\N=C\c1ccc(Cl)cc1)N/N=C/c1ccc(Cl)cc1
inactive: Potency [1] | outcome [2] | outcome [3] | Potency [4]

CC1CCc2c(N3CCC(O)CC3)c(F)cc3c(=O)c(C(=O)O)cn1c23 (centres undefined)
inactive: Potency [1] | outcome [2] | outcome [3] | Potency [4]

CCCCCCCCCCCCCCCCO
inactive: Potency [1] | outcome [2] | outcome [3] | Potency [4]

Oc1ccccc1C=NCc1ccccc1
inactive: Potency [1] | outcome [2] | outcome [3] | Potency [4]

Cc1ccc(-c2ncc(Cl)cc2-c2ccc(S(C)(=O)=O)cc2)cn1
inactive: Potency [1] | outcome [2] | outcome [3] | Potency [4]

CC(=O)O[C@H]1C[C@@H]2CC[C@@H]3[C@H](CC[C@@]4(C)[C@H]3C[C@H]([N+]3(C)CCCCC3)[C@@H]4OC(C)=O)[C@@]2(C)C[C@@H]1N1CCCCC1
inactive: Potency [1] | outcome [2] | outcome [3] | Potency [4]

Cc1nc(-c2ccc(Cl)cc2)oc1COC(C)(C)C(=O)O
inactive: Potency [1] | outcome [2] | outcome [3] | Potency [4]

C=C[C@@]1(C)CC(=O)[C@]2(O)[C@@]3(C)[C@@H](O)CCC(C)(C)[C@@H]3[C@H](O)[C@H](OC(C)=O)[C@@]2(C)O1
inactive: Potency [1] | outcome [2] | outcome [3] | Potency [4]

CCN[C@@H]1C[C@H](N)[C@@H](OC2OC(CN)=CCC2N)[C@H](O)[C@H]1O[C@H]1OC[C@](C)(O)[C@H](NC)[C@H]1O (some centres undefined)
inactive: activity change, negative = inhibition [1] -11.3% [at 0.505 µM] | activity change, negative = inhibition [2] -2.47% [at 0.575 µM] | activity change [3] -7.05% [at 0.0343 µM] | activity change, negative = inhibition [4] 1.28% [at 1.07 µM]

CCN(CC)CCOC(=O)C(Cc1cccc2ccccc12)CC1CCCO1 (centres undefined)
inactive: Potency [1] | outcome [2] | outcome [3] | Potency [4]

FC1(F)C(F)(F)C(F)(F)C2(F)C(F)(F)C(F)(F)C(F)(F)C(F)(F)C2(F)C1(F)F (centres undefined)
inactive: Potency [1] | outcome [2] | outcome [3] | Potency [4]

COc1cc(NS(=O)(=O)c2ccc(N)cc2)ncn1
inactive: Potency [1] | outcome [2] | outcome [3] | Potency [4]

CCOC(=O)[C@H](CCc1ccccc1)N[C@@H](C)C(=O)N1[C@H](C(=O)O)C[C@@H]2CCC[C@@H]21
inactive: Potency [1] | outcome [2] | outcome [3] | Potency [4]

CC[C@]12CCCN3CCc4c(n(c5ccccc45)C(=O)C1)[C@@H]32
inactive: Potency [1] | outcome [2] | outcome [3] | Potency [4]

CCCCCCCCCCCCCC(=O)OC(C)C
inactive: Potency [1] | outcome [2] | outcome [3] | Potency [4]

CCCCC(CC)COC(=O)c1ccc(N(C)C)cc1 (centres undefined)
inactive: Potency [1] | outcome [2] | outcome [3] | Potency [4]

CC(C)(C)NC[C@H](O)COc1cccc2c1CCCC2=O
inactive: Potency [1] | outcome [2] | outcome [3] | Potency [4]

COC(=O)C(c1ccccc1Cl)N1CCc2sccc2C1 (centres undefined)
inactive: Potency [1] | outcome [2] | outcome [3] | Potency [4]

CC(C)[N+](C)(C)CC(O)COc1cccc2ccccc12 (centres undefined)
inactive: Potency [1] | outcome [2] | outcome [3] | Potency [4]

N#CCC(=O)NN
inactive: Potency [1] | outcome [2] | outcome [3] | Potency [4]

CN(C)CCC[C@@]1(c2ccc(F)cc2)OCc2cc(C#N)ccc21
inactive: Potency [1] | outcome [2] | outcome [3] | Potency [4]

CCCCNc1ccc(C(=O)OCCOCCOCCOCCOCCOCCOCCOCCOCCOC)cc1
inactive: Potency [1] | outcome [2] | Potency [4]

O=C(NC1CCN(CCc2c[nH]c3ccccc23)CC1)c1ccccc1
inactive: Potency [1] | outcome [2] | outcome [3] | Potency [4]

CO[C@]12C[C@@H](COC(=O)c3cncc(Br)c3)CN(C)[C@@H]1Cc1cn(C)c3cccc2c13
inactive: Potency [1] | outcome [2] | Potency [4]

C=CCN1CCc2nc(N)sc2CC1
inactive: Potency [1] | outcome [2] | outcome [3] | Potency [4] | Potency [5] | Potency [6]

CC(C)(Cc1c[nH]c2ccccc12)NCC(O)COc1ccccc1C#N (centres undefined)
inactive: Potency [1] | outcome [2] | outcome [3] | Potency [5]

C=C[C@H]1CN2CC[C@H]1C[C@@H]2[C@@H](O)c1ccnc2ccc(OC)cc12
inactive: Potency [1] | outcome [2] | outcome [3] | Potency [5]

C[C@@]12C(=O)OC(=O)[C@]1(C)C1CCC2O1
inactive: Potency [1] | outcome [2] | Potency [4]

CC(C)NCC(O)c1ccc2ccccc2c1 (centres undefined)
inactive: Potency [1] | outcome [2] | Potency [4]

CC(O)Cn1cnc2c1c(=O)n(C)c(=O)n2C (centres undefined)
inactive: Potency [1] | outcome [2] | Potency [4]

O=C(c1ccc(F)cc1)C1CCN(CCn2c(=S)[nH]c3ccccc3c2=O)CC1
inactive: Potency [1] | outcome [2] | Potency [4]

CCCCCCCCCCCCSCCOCCO
inactive: Potency [1] | outcome [2] | Potency [4]

O=C(O)Cc1csc(-c2ccc(Cl)cc2)n1
inactive: Potency [1] | outcome [2] | Potency [4]

CC(C)(C)NCC(O)COc1cccc2c1C[C@H](O)[C@H](O)C2 (some centres undefined)
inactive: Potency [1] | outcome [2] | Potency [4]

CCCCNC(=O)NS(=O)(=O)c1ccc(N)cc1
inactive: Potency [1] | outcome [2] | Potency [4]

CN1CCN(C2=Nc3cc(F)ccc3Cc3ccccc32)CC1
active: Potency [5] 28.2 µM | Potency [6] 39.8 µM
inactive: Potency [1] | outcome [2] | outcome [3] | Potency [4]

OCCOCCN1CCN(C2=Nc3ccccc3Sc3ccccc32)CC1
inactive: Potency [1] | outcome [2] | Potency [4]

CC(=O)OCC(=O)[C@H]1CC[C@H]2[C@@H]3CCC4=CC(=O)CC[C@]4(C)[C@H]3CC[C@]12C
inactive: Potency [1] | outcome [2] | Potency [4]

CC(C)n1c(/C=C/[C@@H](O)C[C@@H](O)CC(=O)O)c(-c2ccc(F)cc2)c2ccccc21
inactive: Potency [1] | outcome [2] | Potency [4]

CC(=O)NC(=O)c1ccccc1O
inactive: Potency [1] | outcome [2] | Potency [4]

CC(C)Cc1ccc(CC(=O)O)cc1
inactive: Potency [1] | outcome [2] | Potency [4]

O=S(=O)(O)c1ccc(O)cc1
inactive: Potency [1] | outcome [2] | Potency [4]

COc1cc(C)nc(-n2nc(C)cc2OC)n1
inactive: Potency [1] | outcome [2] | Potency [4]

Cc1ccc2c(Br)cc(Br)c(O)c2n1
inactive: Potency [1] | outcome [2] | Potency [4]

CCCCCCCCCCCCCC[N+](C)(C)Cc1ccccc1
inactive: Potency [1] | outcome [2] | Potency [4]

CCCCCCCCCCC[C@@H](C[C@@H]1OC(=O)[C@H]1CCCCCC)OC(=O)[C@H](CC(C)C)NC=O
inactive: Potency [1] | outcome [2] | Potency [4]

C[N+]12CCC(CC1)C(OC(=O)C(O)(c1ccccc1)c1ccccc1)C2 (centres undefined)
inactive: Potency [1] | outcome [2] | Potency [4]

C[C@@H](O)[C@H]1C(=O)N2C(C(=O)O)=C([C@H]3CCCO3)S[C@H]12
inactive: Potency [1] | outcome [2] | outcome [3] | Potency [4]

CN1CCC(OC(c2ccccc2)c2ccccc2)CC1
inactive: Potency [1] | outcome [2] | outcome [3] | Potency [4] | Potency [5] | Potency [6]

CCCCOC(=O)CC(CC(=O)OCCCC)(OC(C)=O)C(=O)OCCCC
inactive: Potency [1] | outcome [2] | Potency [4]

COc1ccccc1N1CCN(CCCCNC(=O)c2ccc(-c3ccc(C(C)=O)cc3)cc2)CC1
inactive: Potency [1] | outcome [2] | Potency [4]

O=C1c2cccc3c2[C@H](CCC3)CN1[C@@H]1CN2CCC1CC2
inactive: Potency [1] | outcome [2] | Potency [4]

CC(=O)OC[C@H]1O[C@@H](n2ncc(=O)[nH]c2=O)[C@H](OC(C)=O)[C@@H]1OC(C)=O
inactive: Potency [1] | outcome [2] | Potency [4]

CC(=C(CCOC(=O)C(C)C)SSC(CCOC(=O)C(C)C)=C(C)N(C=O)Cc1cnc(C)nc1N)N(C=O)Cc1cnc(C)nc1N
inactive: Potency [1] | outcome [2] | Potency [4]

O=C(O)CCc1nc2ccccc2[nH]1
inactive: Potency [1] | outcome [2] | Potency [4]

CCC1Nc2cc(Cl)c(S(N)(=O)=O)cc2S(=O)(=O)N1 (centres undefined)
inactive: Potency [1] | outcome [2] | outcome [3] | Potency [4]

C[C@H]1O[C@@H](O[C@H]2CC[C@@]3(C)[C@H](CC[C@@H]4[C@@H]3C[C@@H](O)[C@]3(C)[C@@H](C5=CC(=O)OC5)CC[C@]43O)C2)C[C@H](O)[C@@H]1O[C@H]1C[C@H](O)[C@H](O[C@H]2C[C@H](O)[C@H](O[C@@H]3O[C@H](CO)[C@@H](O)[C@H](O)[C@H]3O)[C@@H](C)O2)[C@@H](C)O1
inactive: Potency [1] | outcome [2] | Potency [4]

CCc1oc2ccccc2c1C(=O)c1cc(I)c(O)c(I)c1
active: Potency [7] 35.5 µM

Oc1ccc(Cl)cc1Cc1cc(Cl)ccc1O
active: Potency [7] 44.7 µM
